molecular target: T1, Her1-GFP homodimer (zebrafish (Danio rerio), UniProt Q90463 1-328); experiment: MITOMI; PPARgamma-mCherry co-present (non-interacting control); TnT SP6 wheat germ expression extract on MITOMI chip, 3 h at room temperature; salt and pH not stated; PBS used for washing; high values mean tight binding; conditions: protein: ivt; tags: C-terminal GFP; chain copies: 2; label: Cy5; dsDNA, one strand shown
T1 sequence: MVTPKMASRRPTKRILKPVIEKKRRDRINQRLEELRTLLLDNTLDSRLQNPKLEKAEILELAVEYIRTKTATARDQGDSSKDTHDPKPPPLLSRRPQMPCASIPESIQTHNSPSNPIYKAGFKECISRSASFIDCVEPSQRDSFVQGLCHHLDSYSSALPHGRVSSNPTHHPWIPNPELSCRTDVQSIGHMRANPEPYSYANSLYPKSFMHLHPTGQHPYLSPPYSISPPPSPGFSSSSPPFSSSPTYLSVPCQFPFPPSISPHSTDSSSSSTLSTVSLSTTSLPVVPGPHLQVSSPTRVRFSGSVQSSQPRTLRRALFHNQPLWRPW

Sequence	binding signal
GGTCGCGTGTGC	0.181 ± 0.0115 relative affinity (strongest site = 1)
GTTCACGTGTGC	0.0341 ± 0.00138 relative affinity (strongest site = 1)
CTGCTCGTGCTT	0.0197 ± 0.00116 relative affinity (strongest site = 1)
GGGCACGTGCGC	0.406 ± 0.00899 relative affinity (strongest site = 1)
GTTCTCGTGTTT	0.0171 ± 0.0014 relative affinity (strongest site = 1)
AAACACGAGCCA	0.0562 ± 0.00247 relative affinity (strongest site = 1)
GTACACGTGGCG	0.237 ± 0.00793 relative affinity (strongest site = 1)
TTGCACGTGTAC	0.0556 ± 0.0021 relative affinity (strongest site = 1)
CGACACGTGCTC	0.416 ± 0.00933 relative affinity (strongest site = 1)
CTGCACGTGCAT	0.0391 ± 0.00232 relative affinity (strongest site = 1)
GCGCTCGTGCGC	0.0291 ± 0.00508 relative affinity (strongest site = 1)
TATCTCGTGCTG	0.029 ± 0.0011 relative affinity (strongest site = 1)
GTTCGCGTGTGC	0.0452 ± 0.00123 relative affinity (strongest site = 1)
CTCCTCGTGTTG	0.0177 ± 0.000557 relative affinity (strongest site = 1)
TCCCACGGGATT	0.0209 ± 0.00257 relative affinity (strongest site = 1)
CAGCGCGTGTGC	0.057 ± 0.0015 relative affinity (strongest site = 1)
CAGCACGTGTCT	0.456 ± 0.0098 relative affinity (strongest site = 1)
CATCACGTGAAA	0.018 ± 0.00636 relative affinity (strongest site = 1)
TTGCTCGTGCTT	0.0235 ± 0.00192 relative affinity (strongest site = 1)
ATACACAGTGCGC	0.0128 ± 0.000425 relative affinity (strongest site = 1)
CAGCGCGTGCCT	0.227 ± 0.0107 relative affinity (strongest site = 1)

molecular target: T2, Her7 (coupled to chip, Fig 2D);Hes6-mCherry (zebrafish (Danio rerio);zebrafish …, UniProt Q9I9K1;Q6P0J1 1-206;1-226, |); experiment: MITOMI; Her7:Hes6 heterodimer, Her7 coupled to chip and Hes6-mCherry in solution; TnT SP6 wheat germ expression extract on MITOMI chip, 3 h at room temperature; salt and pH not stated; PBS used for washing; high values mean tight binding; conditions: protein: ivt;ivt; copies: 1;1; label: Cy5; dsDNA, one strand shown
T2 sequence 1: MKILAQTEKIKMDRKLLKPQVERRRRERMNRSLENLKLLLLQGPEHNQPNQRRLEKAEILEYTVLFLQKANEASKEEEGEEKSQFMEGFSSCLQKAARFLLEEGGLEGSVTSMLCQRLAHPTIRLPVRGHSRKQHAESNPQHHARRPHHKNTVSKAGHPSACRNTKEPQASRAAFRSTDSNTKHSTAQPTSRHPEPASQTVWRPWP
T2 sequence 2: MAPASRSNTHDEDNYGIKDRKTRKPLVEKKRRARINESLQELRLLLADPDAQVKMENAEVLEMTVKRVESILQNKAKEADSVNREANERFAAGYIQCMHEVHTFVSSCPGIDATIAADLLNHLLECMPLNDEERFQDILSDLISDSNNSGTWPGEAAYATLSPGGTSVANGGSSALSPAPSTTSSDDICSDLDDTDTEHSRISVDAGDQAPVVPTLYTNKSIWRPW

Sequence	binding signal
GGTCGCGTGTGC	0.182 ± 0.00317 relative affinity (strongest site = 1)
GTTCACGTGTGC	0.102 ± 0.00486 relative affinity (strongest site = 1)
CTGCTCGTGCTT	0.103 ± 0.00315 relative affinity (strongest site = 1)
GGGCACGTGCGC	0.542 ± 0.0166 relative affinity (strongest site = 1)
GTTCTCGTGTTT	0.0265 ± 0.0016 relative affinity (strongest site = 1)
AAACACGAGCCA	0.208 ± 0.00306 relative affinity (strongest site = 1)
GTACACGTGGCG	0.275 ± 0.00281 relative affinity (strongest site = 1)
TTGCACGTGTAC	0.178 ± 0.00237 relative affinity (strongest site = 1)
CGACACGTGCTC	0.638 ± 0.0296 relative affinity (strongest site = 1)
CTGCACGTGCAT	0.158 ± 0.00223 relative affinity (strongest site = 1)
GCGCTCGTGCGC	0.0861 ± 0.00202 relative affinity (strongest site = 1)
TATCTCGTGCTG	0.0758 ± 0.00824 relative affinity (strongest site = 1)
GTTCGCGTGTGC	0.1 ± 0.00206 relative affinity (strongest site = 1)
CTCCTCGTGTTG	0.0605 ± 0.00276 relative affinity (strongest site = 1)
TCCCACGGGATT	0.0207 ± 0.00168 relative affinity (strongest site = 1)
CAGCGCGTGTGC	0.179 ± 0.00225 relative affinity (strongest site = 1)
CAGCACGTGTCT	0.679 ± 0.014 relative affinity (strongest site = 1)
CATCACGTGAAA	0.0344 ± 0.00348 relative affinity (strongest site = 1)
TTGCTCGTGCTT	0.109 ± 0.00195 relative affinity (strongest site = 1)
ATACACAGTGCGC	0.0208 ± 0.0021 relative affinity (strongest site = 1)
CAGCGCGTGCCT	0.4636 ± 0.00426 relative affinity (strongest site = 1)
